D1 allo mod – D1 CRE-luciferase signal change, two-sided – cell-based, HEK293 D1, dopamine EC30, D1 allosteric modulator project, primary screen. B-score at 10 µM. D(1A) dopamine receptor (Homo sapiens), P21728. AID 641, 2007. 5.9% of 58,000 active. dopamine EC30 potentiation; actives deviate in either direction;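 active = luminescence count or its row- and column-corrected plate score outside the 99.7% band of the plate's sample wells, on either side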
DAT uptake mod – changed hDAT dopamine uptake under cocaine IC80, either direction, primary screen, cocaine antagonist project, cell-based, LLC-PK1 hDAT, [14C]-dopamine uptake, MLSMR | 1.3% of 110,000 active | Sodium-dependent dopamine transporter (Homo sapiens), Q01959 | LLC-PK1 hDAT cells, [14C]-dopamine uptake with cocaine IC80; actives deviate in either direction | B-score at 10 µM;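 active = Z score or B-score, a plate-position-corrected score, falls beyond the plate's 99.7% confidence bounds, in either direction; inactive = both scores lie inside the 99.7% bounds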
Target sequence (Q01959 whole entry, looked up): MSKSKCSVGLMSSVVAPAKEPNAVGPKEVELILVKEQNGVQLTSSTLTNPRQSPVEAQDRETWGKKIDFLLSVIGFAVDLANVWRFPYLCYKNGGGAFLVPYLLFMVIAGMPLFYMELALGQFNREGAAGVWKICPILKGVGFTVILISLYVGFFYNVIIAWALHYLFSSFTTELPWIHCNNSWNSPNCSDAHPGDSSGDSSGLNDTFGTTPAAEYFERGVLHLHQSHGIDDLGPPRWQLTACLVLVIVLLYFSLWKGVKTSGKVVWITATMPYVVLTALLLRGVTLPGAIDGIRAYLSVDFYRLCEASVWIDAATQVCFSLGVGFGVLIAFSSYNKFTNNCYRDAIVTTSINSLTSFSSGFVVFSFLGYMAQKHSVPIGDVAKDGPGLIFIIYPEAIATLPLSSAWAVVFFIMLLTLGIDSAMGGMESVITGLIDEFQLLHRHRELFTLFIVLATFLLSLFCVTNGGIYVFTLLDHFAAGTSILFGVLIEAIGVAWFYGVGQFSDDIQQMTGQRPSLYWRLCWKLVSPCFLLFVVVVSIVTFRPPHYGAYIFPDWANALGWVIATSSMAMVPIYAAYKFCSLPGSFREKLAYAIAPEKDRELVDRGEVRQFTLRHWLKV
PLAP activator – PLAP enzyme activators, biochemical, luminescence, HTS | activation fold at 20 µM | Alkaline phosphatase, placental type (Homo sapiens), P05187 | 1.2% of 96,000 active | purified PLAP enzyme, luminescent substrate read-out; active compounds read high; in the data active = activation fold above about 2
PostGolgi ctrl – growth inhibition of yeast control strain, primary screen, counter-screen for post-Golgi transport modulator project. AID 738, 2007. efflux-deficient yeast background strain, growth absorbance A615, 16 h. inhibition, % at 10 µM. 5% of 98,000 active
Cav3 T inh – Cav3.2 calcium influx blockers – cell-based, Fluo-4 calcium fluorescence, FDSS, MLSMR library, primary screen; Voltage-dependent T-type calcium channel subunit alpha-1H (Homo sapiens), O95180; Cav3.2-expressing cells; active compounds read low; B-score at 10 µM; 4% of 100,000 active; AID 449739, 2010;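 active = single-dose well whose peak fluorescence ratio is a statistical outlier from its plate by either plate-standardised score or position-corrected B-score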
PostGolgi yeast – phenotypic screen on post-Golgi transport, primary screen; 0.9% of 98,000 active; AID 739, 2007; post-Golgi transport phenotypic cell assay; inhibition, % at 10 µM;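 note: yeast cells grown in 1536-well plates; yeast grown about 18 h at 30C before absorbance read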
Each line names hits and unclear results; the compound was inactive in the other large screens. A selection: hits, their analogues and other compounds. The true share with any hit is near 12%. Cut-off read from the data, not from the text of the source, unless noted: active = inhibition above about 30%; inactive = the rest.

CC1CCN(c2nc3ccc(C(=O)N4CCN(Cc5ccccc5)CC4)cc3s2)CC1	Cav3 T inh -5.76 (no result: D1 allo mod)
CCCOc1cccc(C(=O)Nc2cc(NC(=O)c3ccco3)ccc2OC)c1	PostGolgi ctrl 41, Cav3 T inh -6.4
Cc1nc2c3c(-c4ccccc4)nc(N4CCOCC4)nc3nn2c(C)c1CCC(=O)O	none (no result: DAT uptake mod, PLAP activator, PostGolgi ctrl, Cav3 T inh, PostGolgi yeast)
CC1=C(C)CS(=O)N(S(=O)(=O)c2ccccc2)C1 (stereo not drawn)	Cav3 T inh -7.9 (no result: D1 allo mod)
CC(C)c1cc(=O)oc2c3c4c(cc12)CCCN4CCC3	PLAP activator 2, Cav3 T inh -3.9
Cc1cccc(N2C(=O)CC(N3CCN(Cc4ccc5c(c4)OCO5)CC3)C2=O)c1 (stereo not drawn)	none
O=C(Cn1c(-c2cncs2)nc2ccccc21)NCc1ccccc1	none (no result: D1 allo mod)
N#Cc1ccccc1CSc1nc(N2CCCCC2)nc(N2CCCCC2)n1	none
O=C(NCc1ccccc1)C(c1ccccc1)N(Cc1cccs1)C(=O)c1cnccn1 (stereo not drawn)	PostGolgi ctrl 40.2 (no result: D1 allo mod)
O=c1c2ccccc2nnn1CSc1nnc2sc3ccccc3n12	D1 allo mod -7.8 (no result: DAT uptake mod, Cav3 T inh)
Cc1ccc(NC(=O)c2ccc3ccccc3n2)nc1	PostGolgi ctrl 34
O=C1CC(c2ccc(F)c(Br)c2)C2=C(CCCC2=O)N1 (stereo not drawn)	none
Cc1cccc(N(CC(=O)N/N=C/c2cc([N+](=O)[O-])ccc2Cl)S(C)(=O)=O)c1C	Cav3 T inh -5.5 (no result: D1 allo mod)
CCCNC(=O)c1c(CSc2ccc(Cl)cc2)noc1C(=O)NCc1ccccc1	none (no result: D1 allo mod, PLAP activator, PostGolgi ctrl, PostGolgi yeast)
CCOC(=O)c1c(C)[nH]c2cc(Br)c(OC)cc12	none
CC(C)CCNC(=O)C12CN(Cc3ccccc3)CC1C(c1cccc([N+](=O)[O-])c1)=NO2 (stereo not drawn)	Cav3 T inh -4.7 (no result: D1 allo mod)
COc1cnc(-c2ccccn2)nc1Oc1ccccc1Cl	none (no result: D1 allo mod)
COCC(C)NC(=O)CSc1nc(-c2ccccc2)c(-c2ccccc2)o1 (stereo not drawn)	none (no result: D1 allo mod)
CCOC(=O)c1c(C)noc1CP(=O)(c1ccccc1)c1ccccc1	none (no result: D1 allo mod, PLAP activator)
Cc1ccc(Cl)cc1N1CCN(S(=O)(=O)c2ccc3c(c2)oc(=O)n3C)CC1	PostGolgi ctrl 37 (no result: D1 allo mod)
CS(=O)(=O)NCCC1=CCCCC1	none (no result: Cav3 T inh)
CS(=O)(=O)c1ccccc1-c1nc(-c2ccc(C(F)(F)F)cc2)no1	PostGolgi ctrl 31 (no result: D1 allo mod)
COc1ccc(-n2c(Cc3cccn3C)nnc2SCC(=O)Nc2cccc(OC)c2)cc1	Cav3 T inh -4.2
Nc1nc(SCC(=O)Nc2ccc(Br)cc2F)n[nH]1	PLAP activator 2
CC1CC(C)CN(C(=O)CSc2nnc(-c3ccc(F)cc3)o2)C1 (stereo not drawn)	none
CC1=C(C(=O)OC(C)C)C(c2ccc(Br)s2)NC(=O)N1C (stereo not drawn)	Cav3 T inh -4.4
CCC(C)NS(=O)(=O)c1ccc(OC)c(Cl)c1Cl (stereo not drawn)	none (no result: D1 allo mod)
CCCc1[nH][nH]c(=O)c1C(c1cccc(Cl)c1)C(C#N)C#N (stereo not drawn)	DAT uptake mod -9.4 (no result: D1 allo mod)
COc1cc(NC(=O)COc2cccc(OC)c2)cc(OC)c1	none
CN(CC(=O)O)Cc1nc2ccccc2[nH]1	none (no result: D1 allo mod, PLAP activator)
COCCn1c(C)cc(C(=O)COC(=O)c2c(C)nn(Cc3ccccc3)c2C)c1C	Cav3 T inh -5.91 (no result: D1 allo mod)
COc1ccc(NC(=O)C2(N(CC(C)C)C(=O)Cn3nnnc3N)CCCCC2)cc1	none
Cc1c2cnn(CC(=O)N3CCN(c4ncccn4)CC3)c(=O)c2c(C)n1Cc1ccc(F)cc1	none (no result: DAT uptake mod, PLAP activator, PostGolgi ctrl, Cav3 T inh, PostGolgi yeast)
Cc1cccc(N2CCN(C(=O)Cc3cn(C)c4ccccc34)CC2)c1C	PostGolgi ctrl 43 (no result: D1 allo mod)
CCC(=O)N1CCN(c2ccc(NC(=O)c3cc4ccccc4o3)cc2Cl)CC1	D1 allo mod -3.9, PostGolgi ctrl 38 (no result: Cav3 T inh)
COc1ccc(CN2CCCCC2C(=O)Nc2ccc(OC)c(OCC(C)C)c2)cc1OC (stereo not drawn)	none (no result: D1 allo mod, PLAP activator, PostGolgi ctrl, PostGolgi yeast)
CC(Oc1ccccc1)c1ccnn1S(C)(=O)=O (stereo not drawn)	none (no result: D1 allo mod)
COc1c(/C=N/Nc2nc(N3CCCCC3)nc(N3CCCCC3)n2)cccc1[N+](=O)[O-]	none (no result: D1 allo mod)
Cc1cc(NS(=O)(=O)Cc2ccccc2)no1	none
COc1c(C)cc(Br)cc1C(=O)Nc1cccc(NC(=O)c2ccco2)c1	PostGolgi ctrl 56, PostGolgi yeast 31
COc1cccc(CNC(=O)Nc2cccs2)c1	D1 allo mod -3.4
Cc1ccccc1OCc1nc(-c2ccccc2)no1	none
O=C(NC1(C(F)(F)F)NC(=O)N(C2CCCCC2)C1=O)c1cccs1 (stereo not drawn)	DAT uptake mod -3.31
COc1ccc(OC)c(NC(=O)CSCc2cnn(-c3ccccc3)c2-n2cccc2)c1	Cav3 T inh -9.1
COc1ccc(C(=O)C/C(=C\C(=O)c2ccc(C)cc2)c2ccccc2)cc1	Cav3 T inh -4.2 (no result: D1 allo mod)
Cc1nn2c(N3CCN(C(=O)c4ccco4)CC3)cc(C(C)(C)C)nc2c1-c1ccccc1	PostGolgi ctrl 91, Cav3 T inh -6.7
NS(=O)(=O)c1ccc(NCc2cc(Cl)ccc2OCc2ccccc2F)cc1	PostGolgi ctrl 39 (no result: D1 allo mod)
Cc1ccc(CSCC(=O)N2CCN(Cc3ccc4c(c3)OCO4)CC2)cc1	none (no result: D1 allo mod, PLAP activator, PostGolgi ctrl, PostGolgi yeast)
Cc1cccc(-c2nnc(SCC#N)n2-c2cccc(Cl)c2)c1	none (no result: PLAP activator)
CCOC(=O)/C(=N\Nc1cc(C(F)(F)F)ccc1Cl)N(CC)CC	none (no result: D1 allo mod)
C=CCN1C=C2C(=O)C(C)(OC(=O)c3ccco3)C(=O)C(C=C)=C2C=C1C1CC1 (stereo not drawn)	none (no result: D1 allo mod, PLAP activator, PostGolgi ctrl, PostGolgi yeast)
Cc1ccc2ccccc2c1COC(=O)c1nonc1N	PostGolgi ctrl 74
COc1cccc(NC(=O)N2CCN(c3cccc(C)c3C)CC2)c1	Cav3 T inh -7
Fc1ccc(C2CC(c3ccccc3)Nc3ncnn32)cc1 (stereo not drawn)	none (no result: D1 allo mod)
O=C(c1ccccc1-c1nc(-c2ccc(Cl)cc2)no1)N1CCCC1	none
COc1ccc(C(=O)COC(=O)Cn2nnc3ccccc32)cc1Br	none (no result: D1 allo mod)
Cc1nn(CCC#N)c2nc(-c3ccccc3)cc(C(F)(F)F)c12	none (no result: D1 allo mod)
CCCc1[nH]nc2c1C(c1ccc(OC)c(Cn3nnc4ccccc43)c1)C(C#N)=C(N)O2 (stereo not drawn)	DAT uptake mod 3.63
CCc1ccc(Nc2oc(C)cc(=O)c2C(C)=O)cc1	none
O=c1c(-c2nc3ccccc3s2)cccn1Cc1ccc(Cl)c(Cl)c1	PostGolgi ctrl 36 (no result: D1 allo mod, Cav3 T inh)
O=C(Nc1ccc2c(c1)OCO2)Nc1ccc(Cl)cc1Cl	none (no result: D1 allo mod)
CCOC(=O)c1c(C)c(C(=O)NC2CCCCCC2)c(C)n1C	none

Source: PubChem
